# Measurements: PubChem BioAssay (NCI)
# “And” between values parts separate entries of the source, which are not always exact repeats. Identical values can stand only once. Compounds without any hit were thinned out: in the full panel of roughly 83,000, 20% have a hit.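 Note: values are percent growth. 100 is the growth of untreated cells, values between 100 and 0 indicate rising inhibition; between -100 and 0 indicates cell death.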 The source made the active and inactive calls.
# System: HT29 colon
# Test: NCI-60 one-dose screen, 48 h (100 = growth as untreated, 0 = no growth, -100 = all killed)
# Details: 10 µM
# Description: Growth inhibition of the HT29 human tumor cell line is measured as a screen for anti-cancer activity. Cells are grown in 96 well plates and exposed to the test compound for 48 hours. Compounds are tested at a single concentration, which is 10^-5 M for most compounds. The reported endpoint is percent growth (GI% or GIPRCNT), where numbers from 0 - 100% represent growth inhibition, and numbers from -100% - 0 represent cell death. For example, a value of 40 represents 60% growth inhibition. A value of 0 means no net growth occurred over the course of the experiment. A value of -40 indicates 40% of cells at the beginning of the experiment died by the end of the experiment. A value of -100 means all cells are dead at the end of the experiment.
# NCI-60 Human Tumor Cell Lines Screen was performed using the standard one-dose NCI protocol, which is described in more detail at https://dtp.cancer.gov/discovery_development/nci-60/default.htm.
# Compounds with GIPRCNT values below 10 were considered active. Activity score was based on GIPRCNT using the following formula: […]
# Score is 0 for GIPRCNT values of 100 or above, 50 for GIPRCNT values of 0, and 100 for GIPRCNT values of -100.
row,SMILES,growth
1,O=c1ccn2c(n1)OC1CC2OC1COC(c1ccccc1)(c1ccccc1)c1ccccc1 (stereo unspecified),108% (inactive)
2,S=c1nc[nH]c2nc[nH]c12,41.7% (inactive)

# Same assay, conditions: 10 µM unless noted
row,SMILES,growth
1,Oc1ccc(O)c(-c2ccccc2)c1,102% (inactive)
2,Nc1ccccc1SC(CC(=O)c1ccccc1)c1cccc([N+](=O)[O-])c1 (stereo unspecified),11.5% (inactive) and 30.2% (inactive)
3,COc1cc2c(cc1O)C(=O)CCCC2,97.2% (inactive)
4,Cc1cc2nc3ccc(=[N+](C)C)cc-3sc2cc1N,3.91% (active) and 19.4% (inactive)
5,Cc1onc(-c2c(F)cccc2Cl)c1-c1ncc(-c2ccc(Cl)cc2)o1,23.3% (inactive) and 21.8% (inactive)
6,COc1ccc(CCN=Cc2ccc(Cl)cc2)cc1OC,107% (inactive)
7,O=c1[nH]nnc2cc(Cl)ccc12,109% (inactive) and 129% (inactive)
8,COC(=O)c1nc(=S)[nH]c(C(=O)OC)c1C(=O)c1ccccc1,109% (inactive)
9,CC1(C)CC(=O)NC1=O,99.8% (inactive)
10,NCCCCCC(=O)O,100% (inactive) [middle of 4 runs]
11,O=C1Cc2ccccc2C(=O)N1,88.9% (inactive)
12,NNC(=O)Nc1ccccc1,106% (inactive)
13,S=c1ccc2ccccc2[nH]1,96% (inactive) and 100% (inactive)
14,CCN(CC)C(CC(=O)c1ccccc1)C(=O)c1ccccc1 (stereo unspecified),95.1% (inactive)
15,CCCC(=O)Oc1ccc2ccccc2c1,103% (inactive)
16,Cc1c(Cl)cc(Cl)c(N)c1Cl,108% (inactive)
17,Cc1ccc(C(=O)c2ccc(C)cc2)cc1,95.4% (inactive) and 102% (inactive)
18,COc1ccc2oc3c(ccc[n+]3C)c(=O)c2c1,96.6% (inactive)
19,CN(C)c1ccc(C(=N)c2ccc(N(C)C)cc2)cc1,2.09% (active) and 4.13% (active)

row,SMILES,growth
1,CN1C2C=CC(=O)C1C1C(=O)N(c3ccccc3)C(=O)C12 (stereo unspecified),48.8% (inactive)
2,c1ccc2c[n+](Cc3ccc4ccccc4n3)ccc2c1,57.2% (inactive)
3,N=C(N=C(N)N)N1CCOCC1,104% (inactive) and 111% (inactive)
4,CCOC(=O)C1=CC(=O)CC(C)(C)O1,92.6% (inactive) and 101% (inactive)
5,CC1(CO)CCCC1NCCNC1CCCC1(C)CO (stereo unspecified),91.3% (inactive) and 103% (inactive)
6,O=C(Nc1ccccc1)OCC(CN1CCCCC1)OC(=O)Nc1ccccc1 (stereo unspecified),69.6% (inactive) and 87.2% (inactive)
7,COc1ccc(/C=N/NC(N)=S)cc1,102% (inactive)
8,C(=N\OCCc1ccccc1)/c1ccccn1,112% (inactive) and 97.7% (inactive)
9,C/C(=C\c1ccccc1)C(O)C(=O)c1nc2ccc([N+](=O)[O-])cc2[nH]c1=O (stereo unspecified),102% (inactive)
10,CCOC(=O)c1ccc(C(=N)N)cc1,106% (inactive)
11,O=C1C2=C(Nc3cc(Cl)ccc3N2)OC1c1c[nH]c2ccc(COc3ccccc3)cc12 (stereo unspecified),86.4% (inactive)
12,COc1cc(NCCCCCNC(C)C)c2ncccc2c1,85.9% (inactive) and 67.1% (inactive)
13,CCN(C)c1ccccc1,103% (inactive)
14,Cn1c(-c2ccccc2)cc(=O)cc1-c1ccccc1,24.7% (inactive)
15,Cc1c(Cl)c(C)c(Cc2c(C)c(Cl)c(C)c(Cl)c2O)c(O)c1Cl,34% (inactive)
16,CC1=CC(=O)c2cccc(NC3=NCCO3)c21,101% (inactive)
17,Cc1cc(Cl)nc(Nc2ccccc2)n1,104% (inactive)
18,O=C(/C=C/C=C/c1ccc2c(c1)OCO2)N1CCCCC1,99.5% (inactive) and 87.6% (inactive)

# Same assay, conditions: 50 µM
row,SMILES,growth
1,S=c1nc[nH]c2nc[nH]c12,14.3% (inactive)

# Same assay, conditions: 100 µM
row,SMILES,growth
1,O=c1ccn2c(n1)OC1CC2OC1COC(c1ccccc1)(c1ccccc1)c1ccccc1 (stereo unspecified),106% (inactive)
